Consider 40 compounds from PubChem BioAssay (NCI).

Structures are written as SMILES. About 83,000 compounds went through this panel and 20% of them were active in at least one assay; those are over-represented in the sample as a whole.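 Method: cells in 96-well plates; compound added at one concentration; 48 h incubation; percent growth measured; values under 10 scored active.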 A number with no mark means an inactive call. The source made the active and inactive calls.

For this assay, the system named is MDA-MB-468 breast. The assay is described as follows: NCI-60 one-dose screen, 48 h (100 = growth as untreated, 0 = no growth, -100 = all killed). Conditions: 10 µM unless noted.
Take `CC1CN(CC(O)c2ccc(Br)cc2)CCO1` (stereo not given): the growth is 115%.

`CCOC(=O)c1cnc2c(OC)ccc(OC)c2c1Cl`: the growth is 113%.

Consider `COc1ccc(C(=O)NC(=O)Nc2cc3c(cc2F)/C(=C/c2[nH]c(C)c(CCC(=O)O)c2C)C(=O)N3)c(F)c1`, for which the growth was 50.4%.

`CC(=O)O[C@@]12CO[C@@H]1C[C@H](O)[C@@]1(C)C(=O)[C@H](O)C3=C(C)[C@@H](OC(=O)[C@H](O)[C@@H](NC(=O)OC(C)(C)C)c4ccccc4)C[C@@](O)([C@@H](OC(=O)c4ccccc4)C12)C3(C)C` (stereo not given in full): the growth is 3.09% (active).

`C=C1C(=O)O[C@H]2[C@H]1CC/C(COC(=O)NCCc1c[nH]c3ccc(Cl)cc13)=C\CC[C@@]1(C)O[C@@H]21`: the growth was -59% (active).

As to `CN1CCN(Cc2ccc(NC(=O)c3cccc(C#Cc4c(N)ncc5ccc(F)cc45)c3)cc2C(F)(F)F)CC1`, the growth was -61.7% (active).

In the case of `CCOC(=O)C1=C(C)N=c2s/c(=C\c3cc(Cl)ccc3O)c(=O)n2C1c1ccc(OC)cc1` (stereo not given), the growth is 94.8%.

Take `CC(C)(C)c1ccc(C(=O)Nc2sc3c(c2C(N)=O)CCC(=O)C3)cc1`: the growth was -54.7% (active).

In the case of `COc1cc(-c2nc(SCCC(C)C)nc(Nc3ccc(F)cc3)c2C#N)cc(OC)c1OC`, the growth was 96.8%.

In the case of `OCC1OC(n2cnc3c(NCc4ccco4)ncnc32)C(O)C1O` (stereo not given), the growth was -82.8% (active).

As to `CC1CC(O)CC(C)(C)C1.CC1CC(O)CC(C)(C)C1.CC1CC(O)CC(C)(C)C1.CC1CC(O)CC(C)(C)C1.[Ti]` (stereo not given), the growth was 115%.

On to `C=C1C(=O)O[C@H]2[C@H]1CC/C(COC(=O)c1cccnc1)=C\CC[C@@]1(C)O[C@@H]21`, for which the growth was 17.6%.

For the compound `Cc1nc(S(=O)(=O)c2ccccc2)c(S(=O)(=O)Cc2ccc([N+](=O)[O-])cc2)o1`, the growth is 78.1%.

As for `C=C1C(=O)O[C@H]2[C@H]1CC/C(COC(=O)/C=C\C(=O)NCc1ccc(Cn3c(=O)sn(-c4ccc(Cl)cc4)c3=O)cc1)=C\CC[C@@]1(C)O[C@@H]21`, the growth was -83.5% (active).

Take `C[C@@H]1CC[C@@H]2[C@@H]1[C@H](OC(=O)/C=C/c1ccccc1)[C@]1(C3CCCCC3)C[C@@H](NC(=O)CO)[C@@]2(C)O1`: the growth was 115%.

On to `Cc1ccc(Cl)cc1NC(=O)N(C)CCO`, for which the growth is 132%.

In the case of `COc1ccc(-c2cc(-c3ccccc3)nc(SCCCCCC(=O)NO)n2)cc1`, the growth is 64.8%.

Consider `O=S(=O)(NCCO)c1ccc(OCCOc2ccc(S(=O)(=O)NCCO)cc2)cc1`, for which the growth was 95.3%.

Take `Cc1c(C(=O)NCCCc2ccccc2)sc2ncc(-c3ccc(Br)cc3)n12`: the growth was 108%.

In the case of `COc1ccc(CCN2C(=O)CSC2=S)cc1`, the growth was 12.9%.

For `COC(=O)/C(CCC=C(C)C)=C1\[C@@H](OC(C)=O)C[C@@]2(C)[C@H]1CC(=O)[C@H]1[C@@]3(C)CCC(N4CCCC4)[C@@H](C)[C@@H]3CC[C@@]12C` (stereo not given in full), the growth is 99.7%.

`O=C(NCCNC(=O)c1ccc(F)cc1)Nc1ccc(-n2cc(-c3ccncc3)c(-c3ccc(Cl)c(O)c3)n2)cc1`: the growth was -35.9% (active).

For `COc1cc(Br)c(OC)cc1Br`, the growth was 95.5%.

Regarding `COc1cccc2cc(-c3cc4ccccc4[nH]3)/c(=N/C(=S)Nc3ccccc3)oc12`, the growth was 79.1%.

`COc1cc(-c2nc(N3CCN(C)CC3)c3ccccc3n2)cc(OC)c1OC`: the growth is 38.4%.

Take `CC1CCCCC[N+]12CCCC2` (stereo not given): the growth is 99.4%.

Turning to `CCOC(=O)c1ccc2c(c1)nc(-c1ccc(Cl)cc1)n2-c1cc(C(C)(C)C)[nH]n1`, the growth is 18.7%.

On to `O=C(Nc1nc(-c2ccc(Cl)cc2)nc2c1sc(=S)n2-c1ccccc1)C(F)(F)F`, for which the growth was 70.1%.

Turning to `COc1ccc(C(=O)c2nc3ccccc3n2CC(=O)c2ccc(F)cc2)cc1`, the growth was 55%.

Consider `CN(C)c1ccc(C(=C2C=CC(=[N+](C)C)C=C2)c2ccc(N(C)C)cc2)cc1`, for which the growth is -82.4% (active).

For the compound `COc1cc(Cl)cc(-c2nn(-c3cccc(NC(=O)c4ccc(Cl)c(Cl)c4)c3)cc2-c2ccncc2)c1`, the growth was 54.6%.

As for `N#Cc1cncc(-c2ccc3ncnc(Nc4cccc(Cl)c4)c3c2)c1`, the growth was 9.34% (active).

`Cc1nc(-c2cc3ccccc3c(N3CCN(C)CC3)n2)cs1`: the growth was 87%.

Regarding `N#C/C(=C\c1c(-c2ccccc2)[nH]c2ccccc12)C(=O)c1ccccc1`, the growth was 86.9%.

Consider `COc1cc(/C=C/C(=O)Nc2cccnc2Nc2ccc(F)cc2)cc(OC)c1OC`, for which the growth is 97.4%.

`O=C(OCC1CCCO1)c1ccc([N+](=O)[O-])cc1` (stereo not given): the growth was 88.9%.

Turning to `Fc1ccc(COc2ccc(Nc3ncnc4sc5c(c34)CCCC5)cc2)cc1`, the growth is 93.9%.

With `COc1ccc(Cn2cc(C(=O)N=Nc3c(O)[nH]c4c(C)cccc34)nn2)cc1`, the growth was 89.2%.

Take `COc1ccc(/C=C/C(=O)Nc2cccnc2Nc2ccc(F)cc2)cc1`: the growth was 84%.

Turning to `CCN(CC)CC(=O)Nc1ccc2ncnc(Nc3ccc(Oc4cccc(F)c4)c(Cl)c3)c2c1`, the growth was 13.6%.
